# From PubChem BioAssay (Tox21)
# “And” between values parts separate entries of the source, which are not always exact repeats. Equal values may be shown once. Inconclusive results are not listed. Entries that show only a call come without a potency. A structure can be active in one record and inactive in another. The source made the active and inactive calls. Calls follow the shape of the dose curve; as a rule, active = well fitted cell-killing curve with a large enough effect in the repeat runs; inconclusive = weak or mixed curves, or effect the other way; inactive = flat fitted curve, though single readings scatter.
# Assay: qHTS assay to identify small molecule agonists of the androgen receptor (AR) signaling pathway in the presence of an antagonist - cell viability counter screen (AID 1259379); also: nearly all actives have a fitted effect of over 25% in size
# Details: MDA-kb2 viability, CellTiter-Fluor, 16 h; series mostly up to 92.4 µM
# Excerpt: National Center for Advancing Translational Sciences [NCATS]
# NIH Chemical Genomics Center [NCGC]
# U.S. Environmental Protection Agency [EPA]
# National Institutes of Environmental Health Sciences [NIEHS]
# National Toxicology Program [NTP]
# U.S. Food and Drug Administration [FDA]
# Androgen receptor (AR) is an important member of nuclear receptor family. Its signaling plays a critical role in AR-dependent prostate cancer and other androgen related diseases. Considerable attention has been given in the past decades to develop methods to study and screen for the environmental chemicals that have the potential to interfere with metabolic homeostasis, reproduction, developmental and behavioral functions. Therefore AR binding assay for screening against androgen agonists and antagonists can be used to identify potential endocrine disruptors.
# MDA-kb2 cells (from ATCC, deposited by Wilson et al.) are human breast carcinoma cells that were stably transfected with a luciferase reporter gene under control of the MMTV promoter that contains response elements for both androgen receptor (AR) and glucocorticoid receptor (GR). This particular screening for measuring luciferase reporter gene activity using MDA-kb2 cells against Tox21 10K library compounds is a confirmation study on agonist mode screening in the presence of AR-antagonist compound (Nilutamide) at 3.0uM final concentration. The cytotoxicity of the compounds was tested in parallel by measuring the cell viability using CellTiter-Fluor assay system (Promega, Madison, WI) in the same wells.
# Tox21 Assay Protocol Summary:
# MDA-kb2 cells (cells cultured without CO2) were dispensed at 3,000 cells/well in 4uL of culture medium into white wall/solid-bottom 1536-well plates (Corning Life Sciences, Corning, NY) using a Multidrop Combi (Thermo Fisher Scientific Inc., Waltham, MA) dispenser. The assay plates were incubated at 37C and 0% CO2 for 5hr. One uL of 3.0uM (final concentration) Nilutamide or assay buffer was added using two separate tips of Flying Reagent Dispenser (FRD, Aurora Discovery, San Diego, CA). Then 23nL of compounds dissolved in DMSO at 15 concentrations and positive controls were transferred to the assay plates using a Pintool station (Wako, San Diego, CA). The assay plates were incubated at 37C and 0% CO2 for 16 hr. After 15hr incubation at 37C, 1uL/well CellTiter-Fluor reagent (Promega Corporation) was added to each well of the assay plates using FRD. After 1hr incubation at 37C and 0% CO2, the fluorescence signal was measured using a ViewLux plate reader (PerkinElmer, Shelton, CT).
# Potency is read from the fitted curve at half-maximal effect.
row,Compound,Potency
1,CCCCOC(=O)c1ccc(O)cc1,inactive
2,CCCCCCCC(=O)OCC(COC(=O)CCCCCCC)OC(=O)CCCCCCC,inactive
3,COc1ccc(CN(CCN(C)C)c2ccccn2)cc1,inactive
4,CC(=O)Nc1c(I)c(NC(C)=O)c(I)c(C(=O)O)c1I,inactive
5,NC(CO)(CO)CO,inactive
6,C=CCc1ccc(O)c(OC)c1,inactive
7,CC(C)c1c(C(=O)Nc2ccccc2)c(-c2ccccc2)c(-c2ccc(F)cc2)n1CC[C@@H](O)C[C@@H](O)CC(=O)O,inactive
8,NC1CCCCC1,inactive
9,CCCCCCCCCCCCCCCC[N+](C)(C)Cc1ccccc1,35.5 µM (active) and 55.5 µM (active)
10,Oc1ccccc1,inactive
11,CN(C)C(=O)Nc1ccc(Cl)c(Cl)c1,inactive
12,COc1ccc2c(c1)c(CC(=O)O)c(C)n2C(=O)c1ccc(Cl)cc1,inactive
13,O=C1OC2(c3ccccc31)c1cc(Br)c(O)c(Br)c1Oc1c2cc(Br)c(O)c1Br,7.81 µM (active) and 22.3 µM (active) and 11.9 µM (active)
14,Cc1cc(C)nc(NS(=O)(=O)c2ccc(N)cc2)n1,inactive
15,Nc1ccc(O)c([N+](=O)[O-])c1,27.3 µM (active)
16,COc1ccc(OC(F)(F)F)cc1CN[C@H]1CCCN[C@H]1c1ccccc1,48.6 µM (active)
17,C1=CC2C3C=CC(C3)C2C1 (stereo not given),inactive
18,CN(C)C(=S)SC(=S)N(C)C,3.96 µM (active) and inactive
19,C/C=C/C=C/C(=O)O,inactive
20,Nc1ccc([N+](=O)[O-])cc1O,30.6 µM (active)

row,Compound,Potency
1,NS(=O)(=O)O,inactive
2,CCc1nc(N)nc(N)c1-c1ccc(Cl)cc1,inactive
3,O=C1c2c(O)cccc2Cc2cccc(O)c21,inactive
4,CCOc1ccc(NC(C)=O)cc1,inactive
5,O=C1NC(=O)C(c2ccccc2)(c2ccccc2)N1,inactive
6,CCCc1cc(=O)[nH]c(=S)[nH]1,inactive
7,Cc1cc(=O)oc2cc(O)ccc12,inactive
8,CC1(C)S[C@@H]2[C@H](NC(=O)[C@H](N)c3ccccc3)C(=O)N2[C@H]1C(=O)O,inactive
9,Cc1ccc(S(=O)(=O)O)cc1,inactive
10,Cc1ncc([N+](=O)[O-])n1C,inactive
11,O=CC(=O)c1ccccc1,inactive
12,Cc1cn([C@H]2C=C[C@@H](CO)O2)c(=O)[nH]c1=O,inactive
13,CCOC(N)=O,inactive
14,CC(O)(P(=O)(O)O)P(=O)(O)O,inactive
15,NC(=O)c1cccnc1,inactive
16,Cc1cccc(C)c1,inactive
17,O=C1O[C@H]([C@@H](O)CO)C(O)=C1O,inactive
18,O=c1[nH]cnc2c1ncn2[C@H]1CC[C@@H](CO)O1,inactive
19,CCCCNC(=O)NS(=O)(=O)c1ccc(C)cc1,inactive
20,CC(=O)CC(c1ccccc1)c1c(O)c2ccccc2oc1=O (stereo not given),inactive
